mTORC1 inh: Acumen qHTS Assay for Inhibitors of the mTORC1 Signaling Pathway in MEF (Tsc2-/-, p53-/-) Cells: Sytravon | Tsc2-/- p53-/- MEF, phospho-rpS6 immunofluorescence/PI, 24 h | hit rate 0.78% among 44,000 | AID 493208, 2011 | Potency, µM (highest dose often 38.3 µM), without a hit: at the highest dose activity change, negative = inhibition, actives largely listed as inhibitors;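 further: potency means the concentration at half of the fitted maximal effect; plate controls were DMSO for no effect and rapamycin for full effect; nearly all actives have a fitted effect of over 50% in size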
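Tsc2-/-, p53-/- mouse embryonic fibroblasts (empty-vector line) exposed to compound 24 hrs at 37 C, fixed, immunostained for phospho-rpS6 and counterstained with propidium iodide. Acumen laser scanning gives % positive cells from Alexa 488/PI ratio, thresholded using 7.5 nM rapamycin; PI count gives viability.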
S16 viability: Cell viability qHTS assay in S16 Pmp22-F2sN cells | S16 Pmp22-F2sN Schwann cells viability, CellTiter-Glo, 24 h | Potency, µM (top dose mostly 57.5 µM), for inactives: at the top dose activity change, negative = cytotoxicity, most hits filed as cytotoxic | hit rate 0.48% among 43,000 | AID 1508642, 2021; further: potency means the concentration at half of the fitted maximal effect; on the % scale 0 is the no-effect control and ±100 the full control effect; nearly all actives have a fitted effect of over 65% in size
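Seed 500-1,000 S16 Pmp22-F2sN cells per well in phenol-red-free DMEM with 10% heat-inactivated FBS; pin-add 23 nL compound; incubate 24 h at 37C; add CellTiter-Glo, wait 15 min protected from light; read luminescence.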
HTT-AS act: Primary qHTS for Identification of Small Molecule Activators of Huntingtin-Antisense Promoter Activity | HEK293 HTT-AS promoter firefly luciferase reporter, 24 h; response scale: percent change from vehicle, -100% = no light | Potency, µM (highest dose often 57.5 µM), inactives show at the highest dose activity change, positive = activation, usual class: activators | hit rate 0.24% among 48,000; further: potency means the concentration at half of the fitted maximal effect; nearly all actives have a fitted effect of over 55% in size
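Luminescence was read after Dual-Glo reagent and a 10 min room-temperature incubation. Values were normalized to vehicle (0% activity) and zero RLU (-100% activity). Reporter HEK293 cells had been exposed to compounds (up to 57.5 uM final) for 24 h.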
HTT promoter inh: Primary qHTS for Identification of Small Molecule Inhibitors of Huntingtin Promoter Activity | HEK293 HTT promoter firefly luciferase reporter, 24 h | Potency, µM (doses to about 57.5 µM), without a hit: at the highest dose activity change, negative = inhibition, actives largely listed as inhibitors | hit rate 0.93% among 48,000; further: potency means the concentration at half of the fitted maximal effect; nearly all actives have a fitted effect of over 50% in size
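Firefly luciferase readout (Dual-Glo, 10 min RT) after 24 h, 37 °C compound exposure (final up to 57.5 uM) of HEK293 reporter cells cultured 24 h beforehand; PTC124 at 50 uM final as control inhibitor; activity scaled vehicle 0%, zero RLU -100%.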
OvCa metastasis: Primary qHTS assay for Inhibitors of ovarian cancer metastasis using an organotypic tumor microenvironment (TME) model; hit rate 0.1% among 46,000; SKOV3ip1-GFP adhesion/invasion on 3D omental model, fluorescence; Potency, µM (series often up to 45.8 µM), without a hit: top-dose activity change, negative = inhibition, hits mostly inhibitors; AID 1963576, 2024;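 further: potency means the concentration at half of the fitted maximal effect; plate controls were DMSO wells for no effect and tomatine positive control wells for full effect; nearly all actives have a fitted effect of over 65% in size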
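qHTS, 4-pt dose (0.36-46 umol/L); SKOV3ip1-GFP, 1,200 cells/well, no FBS; primary omental fibroblast/mesothelial co-culture 48 h pre-grown; 2 h RT + 16 h 37 C; PBS wash, 4% PFA; GFP count 488/509 nm.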
PMP22 txn prim: Cell-based coincidence reporter assay to measure PMP22 gene transcription in S16 Pmp22-F2sN cells - Primary screen; hit rate 2% among 43,000; Potency, µM (series often up to 57.5 µM), without a hit: at the highest dose activity change, negative = inhibition, actives largely listed as inhibitors; S16 Pmp22-F2sN Schwann cells (luciferase reporters placed in the Pmp22 gene), FLuc/NLuc coincidence luminescence, 24 h; active means clear falling dose curves in both reporters; inconclusive means both reporters move, but less clearly or upward; inactive means either reporter flat; the % is the NLuc reporter signal; further: potency means the concentration at half of the fitted maximal effect; on the % scale 0 is the no-effect control and ±100 the full control effect
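Luminescent read-out of sequential FLuc and NLuc signals from a reporter embedded in the Pmp22 3' UTR of S16 Schwann cells, taken after 24 h compound exposure at 37C; compounds reducing both signals score as inhibitors of expression.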
NLuc sat counter: Biochemical NLuc saturation counterscreen for small molecule modulators of PMP22 gene expression - Nano-Glo assay. shares compounds with PMP22 txn prim. Secreted NLuc enzyme (filtered S16 cell medium), Nano-Glo luminescence. Potency, µM (titrated, usually from 57.5 µM), without a hit: top-dose activity change, negative = inhibition, most hits filed as inhibitors. hit rate 4% among 690. AID 1508638, 2021; further: potency means the concentration at half of the fitted maximal effect; on the % scale 0 is the no-effect control and ±100 the full control effect
NLuc Km ctr: Biochemical coelenterazine-based NLuc counterscreen for small molecule modulators of PMP22 gene expression - Km assay; hit rate 5% among 690; shares compounds with PMP22 txn prim; secreted NLuc enzyme, coelenterazine luminescence, Km conditions; Potency, µM (titrated, usually from 57.5 µM), for inactives: at the top dose activity change, negative = inhibition, most hits filed as inhibitors; AID 1508639, 2021; further: potency means the concentration at half of the fitted maximal effect; on the % scale 0 is the no-effect control and ±100 the full control effect
FLuc counter: Biochemical FLuc counterscreen for small molecule modulators of PMP22 gene expression. shares compounds with PMP22 txn prim. purified P. pyralis FLuc, luminescence, 10 min. Potency, µM (top dose mostly 57.5 µM), without a hit: at the top dose activity, negative = inhibition, usual class: inhibitors. 690 tested, under 10 active. AID 1508640, 2021; further: % of control where 0% means no effect
Target sequence (P08659 whole entry, looked up): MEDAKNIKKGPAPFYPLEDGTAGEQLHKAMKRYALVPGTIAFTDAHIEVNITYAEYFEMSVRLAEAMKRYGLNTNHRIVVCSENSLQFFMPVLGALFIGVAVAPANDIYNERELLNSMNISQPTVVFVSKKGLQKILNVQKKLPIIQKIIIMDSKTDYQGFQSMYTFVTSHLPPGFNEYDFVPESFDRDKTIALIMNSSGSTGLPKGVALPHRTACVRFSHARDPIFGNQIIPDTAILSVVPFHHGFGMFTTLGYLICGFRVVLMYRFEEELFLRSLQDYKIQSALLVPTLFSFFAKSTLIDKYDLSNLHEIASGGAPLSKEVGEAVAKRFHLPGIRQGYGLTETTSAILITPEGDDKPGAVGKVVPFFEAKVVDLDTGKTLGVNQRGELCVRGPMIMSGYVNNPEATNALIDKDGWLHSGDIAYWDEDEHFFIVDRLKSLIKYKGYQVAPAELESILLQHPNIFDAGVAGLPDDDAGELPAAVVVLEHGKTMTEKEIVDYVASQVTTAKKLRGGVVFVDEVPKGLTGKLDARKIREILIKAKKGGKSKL
S16 F2sN tox cnf: Cell viability qHTS assay in S16 Pmp22-F2sN cells - Confirmatory screen | shares compounds with PMP22 txn prim | S16 Schwann cells viability, CellTiter-Glo ATP luminescence, 24 h | Potency, µM (series often up to 57.5 µM), without a hit: at the top dose activity change, negative = viability loss, most hits filed as cytotoxic | hit rate 7% among 690 | AID 1508641, 2021; further: potency means the concentration at half of the fitted maximal effect; on the % scale 0 is the no-effect control and ±100 the full control effect
PMP22 txn cnf: Cell-based coincidence reporter assay to measure PMP22 gene transcription in S16 Pmp22-F2sN cells - Confirmatory screen; shares compounds with PMP22 txn prim; S16 Schwann cells Pmp22-F2sN, dual luciferase, 24 h; Potency, µM (highest dose often 57.5 µM), inactives show at the highest dose activity change, negative = inhibition, actives largely listed as inhibitors; hit rate 22% among 690; AID 1508646, 2021; active means clear falling dose curves in both reporters; inconclusive means both reporters move, but less clearly or upward; inactive means either reporter flat; the % is the FLuc reporter signal; further: potency means the concentration at half of the fitted maximal effect
* marks the source's active call; other numbers are inactive results; i = inactive; ? = inconclusive; nt = no result shown. The list is not random: actives were taken first. Their share in the collection is about 3.6%. Unless noted, the call rests on the fitted dose curve; in most records, active means well fitted curve in the direction sought with a large enough effect; inconclusive means small, poorly fitted or top-dose-only effect, or another doubt; inactive means no such curve, though single readings can be large; an effect the other way counts as inactive or inconclusive.

SMILES	mTORC1 inh	S16 viability	HTT-AS act	HTT promoter inh	OvCa metastasis	PMP22 txn prim	NLuc sat counter	NLuc Km ctr	FLuc counter	S16 F2sN tox cnf	PMP22 txn cnf
COc1ccc(CN2CCN(c3ncnc4sc5c(c34)CCCC5)CC2)cc1F	-6%	?	-49%	?	3%	5.3µM*	-20%	-2%	-13%	-23%	?
CCCCCCCCCCCCCC(=O)N[C@H](CO)[C@H](O)c1ccc([N+](=O)[O-])cc1	nt	nt	1%	-6%	-2%	nt	nt	nt	nt	nt	nt
COc1ccc(CC2SC(=O)NC2=O)cc1C(=O)NCc1ccc(C(F)(F)F)cc1 (centres undefined)	nt	nt	-22%	-18%	2%	nt	nt	nt	nt	nt	nt
Cc1ccc(CNC(=O)Cn2c(=O)n(-c3cccc(Cl)c3)c(=O)c3sc4ccccc4c32)cc1	-5%	5%	-15%	-11%	i	9.5µM*	-7%	-3%	-4%	?	?
O=C(C=Cc1ccc(/C=C/C(=O)Nc2ccc(C3=NCCN3)cc2)cc1)Nc1ccc(C2=NCCN2)cc1	nt	nt	-22%	-6%	-5%	nt	nt	nt	nt	nt	nt
O=S(=O)(c1ccc(-c2csc(=Nc3ccc(OC(F)(F)Cl)cc3)n2CCCO)cc1)N1CCCC1	?	?	-63%	?	?	15µM*	0%	-2%	-10%	22µM*	19µM*
Cc1ccc(C)c(NS(=O)(=O)c2ccc3c(c2)CCCN3C(=O)C2CCC2)c1	-2%	?	-35%	?	-16%	?	nt	nt	nt	nt	nt

From PubChem BioAssay
